Test results: PubChem BioAssay (NCATS)
A number with no mark means an inactive call. Records with an inconclusive call do not appear. Entries that show only a call come without a potency. The source made the active and inactive calls. Unless noted, the call rests on the fitted dose curve; in most records, active means well fitted curve in the direction sought with a large enough effect; inconclusive means small, poorly fitted or top-dose-only effect, or another doubt; inactive means no such curve, though single readings can be large; an effect the other way counts as inactive or inconclusive.

Columns and labels:
NIH3T3 = test: qHTS assay to identify novel small-molecules to repurpose for Merkel cell carcinoma treatment (AID 1296009); conditions: MCC and control cell lines, CellTiter-Glo viability, 72 h; at 44.8 µM (top of the series) unless noted; further: nearly all actives have a fitted effect of over 60% in size
In short: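 After compound transfer in DMSO, plates were kept 72 hr at 37 degree celsius. Luminescent ATP signal from CellTiter-Glo served as viability measure, normalized against DMSO and no-cell controls.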

C33A = test: Primary qHTS to identify gynecologic anti-cancer compounds using libraries of approved drugs and bioactive compounds (AID 1345084); conditions: Gynecologic cancer cell panel viability, ATPlite luminescence, 48 h; series mostly up to 57.5 µM; further: nearly all actives have a fitted effect of over 55% in size; further: potency means the concentration at half of the fitted maximal effect
In short: (§1)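 Luminescence from the ATPlite ATP-monitoring reagent indicates viable cell number; lower signal means cytotoxicity. Cells received compound 16 h after seeding and were exposed for 48 h across five concentrations.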

CAOV3 = test: as above; conditions: Gynecologic cancer cell panel viability, ATPlite luminescence, 48 h; series mostly up to 57.5 µM
In short: as §1

CASKI = test: as above; conditions: Gynecologic cancer cell panel viability, ATPlite luminescence, 48 h; series mostly up to 57.5 µM
In short: as §1

HeLa = test: as above; conditions: Gynecologic cancer cell panel viability, ATPlite luminescence, 48 h; series mostly up to 57.5 µM
In short: as §1

Hek293T = test: as above; conditions: Gynecologic cancer cell panel viability, ATPlite luminescence, 48 h, control line for the selectivity index; series mostly up to 57.5 µM
In short: as §1

JEG-3 = test: as above; conditions: Gynecologic cancer cell panel viability, ATPlite luminescence, 48 h; series mostly up to 57.5 µM
In short: as §1

OV90 = test: as above; conditions: Gynecologic cancer cell panel viability, ATPlite luminescence, 48 h; series mostly up to 57.5 µM
In short: as §1

PA-1 = test: as above; conditions: Gynecologic cancer cell panel viability, ATPlite luminescence, 48 h; series mostly up to 57.5 µM
In short: as §1

SKOV3 = test: as above; conditions: Gynecologic cancer cell panel viability, ATPlite luminescence, 48 h; series mostly up to 57.5 µM
In short: as §1

Tov112D = test: as above; conditions: Gynecologic cancer cell panel viability, ATPlite luminescence, 48 h; series mostly up to 57.5 µM
In short: as §1

Es-2 = test: as above; conditions: Gynecologic cancer cell panel viability, ATPlite luminescence, 48 h; series mostly up to 57.5 µM
In short: as §1

Tov-21-G = test: as above; conditions: Gynecologic cancer cell panel viability, ATPlite luminescence, 48 h; series mostly up to 57.5 µM
In short: as §1

[1] = biological target: Nuclear receptor subfamily 1 group I member 2 (Rattus norvegicus) (UniProt Q9R1A7); test: qHTS assay for small molecule activators of the rat pregnane X receptor (rPXR) signaling pathway (AID 651751; call rule not given here); conditions: rPXR reporter cells, luciferase (One-Glo), 24 h
Sequence of Nuclear receptor subfamily 1 group I member 2 (Rattus norvegicus) (Q9R1A7 whole entry, looked up): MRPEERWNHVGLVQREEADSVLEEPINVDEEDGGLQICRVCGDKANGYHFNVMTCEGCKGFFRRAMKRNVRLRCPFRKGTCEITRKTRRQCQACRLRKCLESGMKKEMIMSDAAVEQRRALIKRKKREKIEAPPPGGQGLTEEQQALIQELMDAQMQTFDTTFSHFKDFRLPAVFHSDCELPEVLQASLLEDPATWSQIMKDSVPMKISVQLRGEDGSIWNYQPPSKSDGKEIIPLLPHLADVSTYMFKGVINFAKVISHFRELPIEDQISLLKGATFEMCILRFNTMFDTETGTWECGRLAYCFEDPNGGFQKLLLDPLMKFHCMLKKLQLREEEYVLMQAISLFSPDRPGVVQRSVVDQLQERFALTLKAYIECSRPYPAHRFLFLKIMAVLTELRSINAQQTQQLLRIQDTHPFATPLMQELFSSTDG

[2] = qHTS assay for small molecule activators of the human pregnane X receptor (PXR) signaling pathway (AID 720659; call rule not given here)

| Structure (SMILES) | outcome (NIH3T3) | Potency (C33A) | Potency (CAOV3) | outcome (CASKI) | Potency (HeLa) | Potency (Hek293T) | Potency (JEG-3) | Potency (OV90) | Potency (PA-1) | Potency (SKOV3) | Potency (Tov112D) | Potency (Es-2) | Potency (Tov-21-G) | max response [1] | outcome [2] |
| --- | --- | --- | --- | --- | --- | --- | --- | --- | --- | --- | --- | --- | --- | --- | --- |
| Cc1nnc(-c2sc(NC(=O)[C@H](C(C)C)n3c(=O)[nH]c4ccccc4c3=O)nc2C)o1 | inactive | inactive | inactive | inactive | inactive | inactive | inactive | inactive | inactive | inactive | inactive | – | – | – | – |
| CC1=CC(=O)[C@]2(O[C@@H]3O[C@@H](C)[C@H](O)[C@@H](O)[C@H]3O)C=CO[C@@H](O[C@@H]3O[C@H](CO)[C@@H](O)[C@H](O)[C@H]3O)[C@H]12 | inactive [at 17.4 µM] | inactive | – | inactive | inactive | inactive | inactive | inactive | inactive | inactive | inactive | inactive | inactive | – | – |
| O=C(O)c1ccc(NC(=O)[C@H](CC2CCCC2)n2cnc(C(F)(F)F)c2)nc1 | inactive | inactive | inactive | inactive | – | inactive | inactive | inactive | inactive | inactive | inactive | inactive | inactive | – | – |
| Cc1ccccc1N1CCN(S(=O)(=O)C[C@]23CC[C@H](C[C@@H]2NC(=O)[C@@H](N)CCS(C)(=O)=O)C3(C)C)CC1 | inactive | inactive | – | inactive | inactive | inactive | inactive | inactive | inactive | inactive | inactive | inactive | inactive | – | – |
| COc1cc2c(cc1OC)N1C(=O)C[C@@]34C=CC[N@+]5([O-])CC[C@H]2[C@H](CC3)[C@@]145 | inactive | inactive | – | inactive | inactive | inactive | inactive | inactive | inactive | inactive | inactive | inactive | inactive | – | – |
| CC(NC(=O)CC(=O)O)C(=O)Nc1ccccc1C(N)=O (centres undefined) | inactive | inactive | inactive | – | inactive | inactive | inactive | inactive | inactive | inactive | inactive | inactive | inactive | – | – |
| CN[C@H](CNC(=O)N1CCC[C@@H]([C@@H](OCCNC(=O)OC)c2cccc(Cl)c2)C1)C[C@H]1CCCOC1 | inactive | inactive | – | inactive | inactive | inactive | inactive | inactive | inactive | inactive | inactive | inactive | inactive | – | – |
| COc1ccc(CCC(=O)c2c(O)cc(O[C@@H]3O[C@H](CO)[C@@H](O)[C@H](O)[C@H]3O[C@@H]3O[C@@H](C)[C@H](O)[C@@H](O)[C@H]3O)cc2O)cc1O | inactive | inactive | inactive | inactive | inactive | inactive | inactive | – | inactive | inactive | inactive | inactive | inactive | -0.0245% | inactive |
| CC1=CC(=O)C2C(C)(C)CCC[C@]2(C)[C@H]1CC[C@H](C)CC(=O)O (some centres undefined) | inactive | inactive | – | inactive | inactive | inactive | inactive | inactive | inactive | inactive | inactive | inactive | inactive | – | – |
| COc1ccc([C@H]2OC[C@H]3[C@@H]2CO[C@@H]3c2ccc(O[C@@H]3O[C@H](CO)C(O)[C@H](O)[C@H]3O)c(OC)c2)cc1OC (some centres undefined) | inactive [at 17.4 µM] | inactive | inactive | inactive | inactive | inactive | – | inactive | inactive | – | inactive | inactive | inactive | – | – |
| C/C1=C\CC[C@]2(C)O[C@H]2C(=O)c2c(C)coc2C1 | inactive | 7.94 µM (active) | 15.8 µM (active) | inactive | 7.94 µM (active) | 10 µM (active) | – | inactive | 10 µM (active) | 7.94 µM (active) | 4.47 µM (active) | 11.2 µM (active) | 8.91 µM (active) | – | – |
| CC(=O)NC1CC(=O)C23C(=O)NC(Cc4c[nH]c5ccccc45)C2C(C)=C(C)C(O)C3/C=C/CC(C)/C=C(/C)C(O)C1O (centres undefined) | inactive [at 17.4 µM] | inactive | – | inactive | inactive | inactive | inactive | inactive | inactive | inactive | inactive | inactive | inactive | – | – |
| Cc1ccccc1-n1nc(-c2c(-c3ccc(F)cc3)nn3c2NC[C@@H](CO)C3)ccc1=O | inactive | inactive | inactive | inactive | – | inactive | inactive | inactive | inactive | inactive | inactive | inactive | inactive | – | – |
| COC(=O)c1[nH]c(=O)c2ccccc2c1-c1ccc[nH]1 | inactive | inactive | inactive | inactive | inactive | – | inactive | inactive | inactive | – | – | – | inactive | – | – |
| C=CC(C)(CCC=C(C)C)O[C@@H]1O[C@H](CO)[C@@H](O)[C@H](O)[C@H]1O (some centres undefined) | inactive | inactive | – | inactive | inactive | inactive | inactive | inactive | inactive | inactive | inactive | inactive | inactive | – | – |
| C[C@H]1CC[C@H]2[C@@H](C=C[C@@](C)(O)[C@]2(C)C(=O)CCO)C1 | inactive | inactive | inactive | inactive | inactive | inactive | – | inactive | inactive | inactive | inactive | inactive | inactive | – | – |
